Results: PubChem BioAssay (NCATS)
Results filed as inconclusive are left out. Active and inactive are the calls of the source. Unless noted, calls come from the whole dose curve.

Experiments:
[1] = molecular target: Alpha-galactosidase (Coffea arabica) (UniProt Q42656); test: Counterscreen for Glucocerebrosidase Inhibitors: qHTS Assay for Coffee Bean alpha-Galactosidase at pH 4.5 (AID 957; active = well fitted curve in the direction sought with a large enough effect; an effect the other way counts as inactive or inconclusive;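 note: series mostly up to about 77 µM; plate controls were enzyme alone for no effect and no enzyme for full effect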)
Method in brief: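 Coffee bean enzyme (2 nM) with 80 uM 4-methylumbelliferyl alpha-D-galactopyranoside in 50 mM citric acid, 0.005% Tween-20, pH 4.5, 20 min at room temperature; compounds 0.7 nM–77 uM. Stopped at pH 10, fluorescence 365/440 nm; AC50 from Hill fits.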

[2] = molecular target: Alpha-galactosidase (Coffea arabica) (UniProt Q42656); test: Counterscreen for Glucocerebrosidase Inhibitors: qHTS Assay for Coffee Bean alpha-Galactosidase at pH 5.9 (AID 998; active = well fitted curve in the direction sought with a large enough effect; an effect the other way counts as inactive or inconclusive;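 note: plate controls were uninhibited enzyme for no effect and no-enzyme basal signal for full effect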)
Method in brief: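 Compounds were titrated from 0.7 nM to 77 uM against green coffee bean alpha-galactosidase (2 nM) using 80 uM fluorogenic 4-methylumbelliferyl substrate. After 20 min at room temperature, reactions were stopped at pH 10 and read by fluorescence.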

[3] = Inducers of the Endoplasmic Reticulum Stress Response (ERSR) in human glioma: Validation (AID 504836; active = well fitted curve in the direction sought with a large enough effect; an effect the other way counts as inactive or inconclusive; note: 0% is about no effect)
Method in brief: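 ERSR induction read as luciferase luminescence (Bright-Glo, 10 min at room temperature) in stably transfected human U87-MG glioma cells exposed to compounds for 16 h, using GRP78 as sensor.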

[4] = qHTS for Inhibitors of the Functional Ribonucleoprotein Complex (vRNP) of Lassa (LASV) Arenavirus: LASV Primary Screen - GLuc reporter signal (AID 1347082; calls by dose curve; tested in HEK293 reporter line; note: series mostly up to about 57 µM; % is set by controls: 0 for no effect and ±100 for the full control effect; nearly all actives have a fitted effect of over 60% in size)
[5] = qHTS for Inhibitors of the Functional Ribonucleoprotein Complex (vRNP) of Lassa (LASV) Arenavirus: Viability assay - alamar blue signal for LASV Primary Screen (AID 1347083; calls by dose curve; tested in HEK293 reporter line; note: series mostly up to about 57 µM; % is set by controls: 0 for no effect and ±100 for the full control effect; nearly all actives have a fitted effect of over 80% in size)
[6] = qHTS for Inhibitors of the Functional Ribonucleoprotein Complex (vRNP) of Lymphocytic Choriomeningitis Arenaviruses (LCMV): Viability assay - alamar blue signal for LCMV Primary Screen (AID 1347085; calls by dose curve; tested in HEK293 reporter line; note: series mostly up to about 57 µM; % is set by controls: 0 for no effect and ±100 for the full control effect; nearly all actives have a fitted effect of over 80% in size)
[7] = molecular target: Nucleoprotein (Lymphocytic choriomeningitis virus (strain Armstrong)) (UniProt P09992); test: qHTS for Inhibitors of the Functional Ribonucleoprotein Complex (vRNP) of Lymphocytic Choriomeningitis Arenaviruses (LCMV): LCMV Primary Screen - GLuc reporter signal (AID 1347086); note: series mostly up to about 57 µM; % is set by controls: 0 for no effect and ±100 for the full control effect; nearly all actives have a fitted effect of over 70% in size
[8] = molecular target: Bile acid receptor (Homo sapiens) (UniProt Q96RI1); test: qHTS assay for small molecule agonists of farnesoid X receptor signaling (AID 588527); conditions: HEK293T FXR-UAS-bla, beta-lactamase ratio, 16 h; activation: active compounds read high;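 note: series mostly up to about 77 µM; 0% = vehicle basal and 100% = reference agonist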
Method in brief: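 FXR-UAS-bla HEK293T, 10% dialyzed FBS; cpds up to 92 uM titration, 16 h 37 C; CCF4 dye 2 h RT; fluorescence. Normalized to chenodeoxycholic acid 100 uM (100%) and DMSO (0%); Hill fit gives EC50, efficacy.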

[9] = molecular target: Peroxisome proliferator-activated receptor delta (Homo sapiens) (UniProt Q03181); test: qHTS assay for small molecule agonists of peroxisome proliferator-activated receptor delta signaling (AID 588534);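 note: 0% = DMSO basal wells and 100% = positive control agonist at 10 µM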
Method in brief: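 Cells carrying a PPAR-delta beta-lactamase reporter were treated with compounds for 18 h at 37 °C in agonist mode. CCF4 fluorescence was read after 2 h; EC50 and efficacy from Hill fits.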

Peroxisome proliferator-activated receptor delta (Homo sapiens), sequence (Q03181 whole entry, looked up): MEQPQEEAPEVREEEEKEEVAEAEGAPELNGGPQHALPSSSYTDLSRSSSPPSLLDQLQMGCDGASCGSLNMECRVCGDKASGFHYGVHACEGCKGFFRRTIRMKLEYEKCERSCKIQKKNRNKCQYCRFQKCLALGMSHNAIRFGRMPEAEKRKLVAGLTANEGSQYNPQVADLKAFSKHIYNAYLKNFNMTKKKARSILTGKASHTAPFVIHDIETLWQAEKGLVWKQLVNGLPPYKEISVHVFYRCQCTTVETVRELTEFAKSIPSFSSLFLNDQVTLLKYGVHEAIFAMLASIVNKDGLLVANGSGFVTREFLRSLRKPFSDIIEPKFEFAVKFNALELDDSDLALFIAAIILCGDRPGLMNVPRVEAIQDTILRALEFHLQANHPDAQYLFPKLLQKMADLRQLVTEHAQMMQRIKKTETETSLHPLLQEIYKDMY
Nucleoprotein (Lymphocytic choriomeningitis virus (strain Armstrong)), sequence (P09992 whole entry, looked up): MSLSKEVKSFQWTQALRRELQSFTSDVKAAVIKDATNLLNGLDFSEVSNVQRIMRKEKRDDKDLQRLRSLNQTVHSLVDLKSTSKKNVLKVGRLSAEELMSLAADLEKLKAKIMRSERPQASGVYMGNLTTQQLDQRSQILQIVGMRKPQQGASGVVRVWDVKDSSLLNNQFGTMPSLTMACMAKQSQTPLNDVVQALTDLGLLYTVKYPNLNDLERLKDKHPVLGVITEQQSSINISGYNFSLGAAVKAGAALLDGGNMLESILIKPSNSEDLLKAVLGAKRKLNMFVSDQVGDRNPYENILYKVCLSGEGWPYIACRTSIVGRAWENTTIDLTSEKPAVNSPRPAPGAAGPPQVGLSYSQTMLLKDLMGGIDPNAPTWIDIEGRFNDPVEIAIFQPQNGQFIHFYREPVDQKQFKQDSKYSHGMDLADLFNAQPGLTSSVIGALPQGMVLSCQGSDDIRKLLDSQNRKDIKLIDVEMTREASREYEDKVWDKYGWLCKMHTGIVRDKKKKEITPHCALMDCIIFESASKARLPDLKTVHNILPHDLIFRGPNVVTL
Alpha-galactosidase (Coffea arabica), sequence (Q42656 whole entry, looked up): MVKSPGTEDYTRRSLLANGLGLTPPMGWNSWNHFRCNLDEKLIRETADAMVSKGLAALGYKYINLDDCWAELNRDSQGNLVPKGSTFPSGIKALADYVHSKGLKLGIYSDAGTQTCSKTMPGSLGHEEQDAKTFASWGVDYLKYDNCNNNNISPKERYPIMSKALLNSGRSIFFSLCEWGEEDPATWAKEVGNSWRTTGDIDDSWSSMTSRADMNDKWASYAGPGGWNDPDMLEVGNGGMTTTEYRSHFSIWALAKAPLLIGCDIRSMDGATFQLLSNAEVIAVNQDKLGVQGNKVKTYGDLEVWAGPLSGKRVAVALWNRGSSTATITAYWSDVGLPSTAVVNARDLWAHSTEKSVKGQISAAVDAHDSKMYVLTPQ
Bile acid receptor (Homo sapiens), sequence (Q96RI1 whole entry, looked up): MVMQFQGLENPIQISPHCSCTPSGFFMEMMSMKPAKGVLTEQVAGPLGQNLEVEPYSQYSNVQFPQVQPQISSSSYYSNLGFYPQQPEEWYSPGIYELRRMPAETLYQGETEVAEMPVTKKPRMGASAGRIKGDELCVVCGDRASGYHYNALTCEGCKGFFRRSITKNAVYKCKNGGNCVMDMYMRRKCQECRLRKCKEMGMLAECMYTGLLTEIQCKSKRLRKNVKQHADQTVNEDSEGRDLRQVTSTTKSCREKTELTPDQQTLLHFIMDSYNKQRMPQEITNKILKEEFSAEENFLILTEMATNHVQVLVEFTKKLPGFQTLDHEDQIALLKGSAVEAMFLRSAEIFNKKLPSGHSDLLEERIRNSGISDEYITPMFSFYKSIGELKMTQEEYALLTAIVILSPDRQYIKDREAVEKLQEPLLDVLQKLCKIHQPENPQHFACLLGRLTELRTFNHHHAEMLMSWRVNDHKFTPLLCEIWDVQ

CCCn1c(=O)c2[nH]c(-c3ccc(OCC(=O)NCCN)cc3)nc2n(CCC)c1=O
inactive: outcome [1] | outcome [2] | outcome [3] | Potency [4] | Potency [5] | Potency [6] | Potency [7]

N=C(N)SCCc1ccc(CCSC(=N)N)cc1
inactive: outcome [1] | outcome [2] | outcome [3] | Potency [4] | Potency [5] | Potency [6] | Potency [7]

CC1=C(/C=C/C(C)=C/C=C/C(C)=C\C=O)C(C)(C)CCC1
inactive: activation [8] 25.7% | Potency [9] | Potency [4] | Potency [5] | Potency [6] | Potency [7]

CC(=O)/C=C/C1C(C)=CCCC1(C)C (stereo unspecified)
inactive: activation [8] 2.64% | Potency [9] | Potency [4] | Potency [5] | Potency [6] | Potency [7]

CC(C)[C@H](NC(=O)OCc1ccccc1)C(=O)N[C@H](C=O)Cc1ccccc1
inactive: outcome [1] | outcome [2] | outcome [3] | Potency [4] | Potency [5] | Potency [6] | Potency [7]

CCC(=O)OCCc1ccccc1
inactive: activation [8] 0.429% | Potency [9] | Potency [4] | Potency [5] | Potency [6] | Potency [7]

NCCCCC(=O)O
inactive: outcome [1] | outcome [2] | outcome [3] | Potency [4] | Potency [5] | Potency [6] | Potency [7]
